# Compound activity: PubChem, National Center for Advancing Translational Sciences (NCATS)
# DT40 TDP1 CPT = DT40-hTDP1 cell growth loss with CPT. AID 686979. actives 12% (n = 420,000). Potency, µM (titrated, usually from 46.2 µM), for the others: at the highest dose activity change, negative = growth inhibition, most hits filed as inhibitors. chicken DT40 Tdp1-/-;hTDP1 cells + 20 nM CPT, ATP luminescence, 48 h; also: % is scaled to controls: 0 for no effect and ±100 for the full control effect; nearly all actives have a fitted effect of over 55% in size
#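 Chicken DT40 Tdp1-/- cells complemented with human TDP1, 400 cells/well, exposed to compounds plus 20 nM camptothecin for at least 48 h at 37 C; viability read as ATP content by CellTiter-Glo luminescence.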
# TDP1 inh = inhibitors of human tyrosyl-DNA phosphodiesterase TDP1; Q9NUW8; recombinant TDP1, AlphaScreen DNA substrate cleavage; Potency, µM (series often up to 130 µM), inactives show at the top dose activity change, negative = inhibition, actives largely listed as inhibitors; actives 0.28% (n = 350,000); also: % is scaled to controls: 0 for no effect and ±100 for the full control effect; nearly all actives have a fitted effect of over 40% in size
# Target sequence (Q9NUW8 whole entry, looked up): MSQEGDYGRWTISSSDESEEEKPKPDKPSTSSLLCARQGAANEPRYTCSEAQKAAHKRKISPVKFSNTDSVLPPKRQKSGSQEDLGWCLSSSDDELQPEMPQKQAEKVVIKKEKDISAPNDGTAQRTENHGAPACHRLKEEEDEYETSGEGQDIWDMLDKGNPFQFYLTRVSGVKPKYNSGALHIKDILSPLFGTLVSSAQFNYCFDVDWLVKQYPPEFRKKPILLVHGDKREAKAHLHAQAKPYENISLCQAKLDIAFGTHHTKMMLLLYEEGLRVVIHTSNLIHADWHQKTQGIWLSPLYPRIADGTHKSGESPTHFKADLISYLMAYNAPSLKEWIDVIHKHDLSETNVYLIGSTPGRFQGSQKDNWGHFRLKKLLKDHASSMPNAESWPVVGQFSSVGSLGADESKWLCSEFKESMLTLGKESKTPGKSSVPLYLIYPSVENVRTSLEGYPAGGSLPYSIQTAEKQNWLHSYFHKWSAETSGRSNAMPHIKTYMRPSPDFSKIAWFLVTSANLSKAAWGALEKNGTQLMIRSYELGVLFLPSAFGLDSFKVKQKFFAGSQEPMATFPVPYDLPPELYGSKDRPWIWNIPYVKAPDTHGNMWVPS
#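 Compounds were preincubated with Tdp1 (1 nM final) for 15 min at room temperature before substrate (15 nM final) started a 5 min reaction; beads (10 ug/ml final) were then added for 10 min before AlphaScreen detection.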
# DT40 TDP1 no CPT = qHTS for Inhibitors of human tyrosyl-DNA phosphodiesterase 1 (TDP1): qHTS in cells in absence of CPT. actives 15% (n = 420,000). Potency, µM (titrated, usually from 46.2 µM), inactives show top-dose activity change, negative = growth inhibition, most hits filed as inhibitors. AID 686978, 2013. DT40 Tdp1-/- hTDP1 cells, no CPT, ATP luminescence, 48 h; also: % is scaled to controls: 0 for no effect and ±100 for the full control effect; nearly all actives have a fitted effect of over 55% in size
#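 Compound effects on proliferation are scored in DT40 Tdp1-/-;hTDP1 cells in the absence of CPT. ATP levels (CellTiter-Glo luminescence) are recorded after a ≥48 hr, 37 °C incubation.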
# ClpP mod = qHTS Assay for Activators of ClpP | ATP-dependent Clp protease proteolytic subunit (Bacillus subtilis (strain 168)), P80244 | purified B. subtilis ClpP, FRET peptide cleavage, 20 min | Potency, µM (top dose mostly 57.5 µM), inactives show top-dose activity change, negative = active | actives 1.9% (n = 340,000) | AID 651965, 2013; active = well fitted falling curve with a large enough effect; inconclusive = small, poorly fitted or top-dose-only effect; inactive = no such curve, though single readings can be large or run the other way; also: the source files actives as falling curves though it sought activators and does not explain the sign; nearly all actives have a fitted effect of over 65% in size
#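 ClpP 10 microg/mL final, pH 8 Tris/KCl buffer with BSA, glycerol, Tween-20; compound pinned in; FRET-FV substrate; RT 20 min; Ex320/Em430; ΔFRET vs ADEP 5.8 microM, DMSO, no enzyme.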
# Numbers without * were called inactive; ? = inconclusive; / = not tested or not shown; [ ] = dose if it differs, or a comment. An excerpt weighted towards active compounds, which were near 17% of everything screened. Unless noted, calls follow the shape of the dose curve; as a rule, active = well fitted curve in the direction sought with a large enough effect; inconclusive = small, poorly fitted or top-dose-only effect, or another doubt; inactive = no such curve, though single readings can be large; an effect the other way counts as inactive or inconclusive. Potency is read from the fitted curve at half-maximal effect.
SMILES,DT40 TDP1 CPT,TDP1 inh,DT40 TDP1 no CPT,ClpP mod
O=C(Nc1ccccc1N1CCCCC1)c1ncoc1-c1ccc(F)cc1,?,0%,?,28µM*
Cc1ccc(CNC(=O)CNS(=O)(=O)c2ccc3c(c2)C(C)(C)C(=O)N3C)cc1,17%,/,6%,4%
COc1cc(-c2ccno2)ccc1S(=O)(=O)N1CCN(c2ccc(C(C)=O)cc2)CC1,?,5%,15µM*,-4%
COc1ccc(S(=O)(=O)NC2CCCCCC2)cc1C(N)=O,-19%,0%,2%,2%
O=C(c1ccccc1)N1c2nc(-c3ccco3)nn2C2(CCCCC2)[C@@H]2CCCC[C@@H]21,-4%,4%,2%,-1%
COCCn1c(-c2ccccc2)csc1=Nc1cccnc1,16µM*,5%,?,/
Cc1ccc(C2CC(c3cccs3)=NN2C(=O)CSc2nc(=O)n3ccc(C)cc3n2)cc1 (centres undefined),/,-4%,/,/
Cc1ccc2nc(-c3ccc4c(c3)NC(=O)CO4)cn2c1,0%,5%,?,/
CC(=O)c1ccc(NC(=O)c2nn(C)c3c2COc2ccccc2-3)cc1,15µM*,11%,?,0%
COc1ccc(-c2coc3c(C(=O)NCc4cccs4)cccc23)c(C)c1,23µM*,/,18µM*,-29%
Cc1ccc(S(=O)(=O)c2nnn3c2nc(NC(C)c2ccccc2)c2sccc23)cc1 (centres undefined),?,5%,?,-7%
O=C(O)c1cc(NS(=O)(=O)c2ccc(N3CCCCC3)c([N+](=O)[O-])c2)cc(C(=O)O)c1,-23%,4%,-11%,-3%
Cc1sc2ncnc(NCC3(N4CCOCC4)CCCCC3)c2c1C,21µM*,0%,23µM*,2%
COc1ccc(-c2csc3ncnc(Nc4ccc(OC)c(OC)c4)c23)cc1,?,-6%,8.2µM*,5%
CSCCC(NS(=O)(=O)c1ccc(C)c(C(=O)O)c1)C(=O)O (centres undefined),-12%,4%,-18%,/
c1cn(-c2cc(-c3ccc4c(c3)OCO4)ncn2)cn1,?,/,-9%,/
COc1ccccc1C(=O)NCc1ccc(-c2nc3ccccc3s2)cc1,3%,2%,0%,-14%
Cc1ccc([N+](=O)[O-])cc1NC(=O)C(Sc1ccccc1)c1ccccc1 (centres undefined),?,3%,16µM*,-8%
C=CCn1c(O)c(N=NC(=S)Nc2ccc(OC)c(Cl)c2)c2ccccc21,4.6µM*,11%,2.6µM*,-2%
Cc1ccc(-c2csc3ncnc(Oc4cccc5ccc(C)nc45)c23)cc1,?,-3%,21µM*,2%
COc1ccc(CCNC(=S)Nc2ccccc2C)cc1,?,6%,?,-2%
COc1ccccc1NS(=O)(=O)c1ccc(C(=O)NCc2ccc(S(N)(=O)=O)cc2)cc1,?,3%,15µM*,/
C=CCn1c(=N)n(CC(=O)c2cccc([N+](=O)[O-])c2)c2ccccc21,?,1%,?,?
COc1ccccc1C(=O)CN1C(=O)NC2(CCCCCC2)C1=O,-19%,1%,-1%,1%
COc1ccccc1-c1ccnc(-n2ncc(C(=O)NCc3cccc(C)n3)c2C)n1,0%[9.04 µM],/,-2%,/
SMILES,DT40 TDP1 CPT,TDP1 inh,DT40 TDP1 no CPT,ClpP mod
CCN(CC)CCNC(=O)c1ccc(NC(=O)c2ccc(-n3cncn3)c([N+](=O)[O-])c2)cc1,-1%,/,-3%,-5%
CC(C)=CCc1cc([C@@H]2COc3c(ccc4c3C=CC(C)(C)O4)C2)c(O)cc1O,18µM*,/,?,-7%
O=c1oc2ccccc2c(Nc2ccc3ccccc3c2)c1[N+](=O)[O-],15µM*,0%,?,1%
Cc1oc(-c2cccc3ccccc23)nc1CN1CCN(c2ncnc3ccccc23)CC1,16µM*,4%,12µM*,/
COc1ccc(CNC(=O)C2CC(C)=C(C)CC2C(=O)O)cc1 (centres undefined),9.2µM*,4%,9.2µM*,-2%
O=C(Nc1ccccc1)N(CCCN1CCOCC1)Cc1cc2cc3c(cc2[nH]c1=O)OCCO3,?,2%,10µM*,32µM*
N#C/C(=C\c1ccc(Cl)c([N+](=O)[O-])c1)c1ccccn1,21µM*,8%,21µM*,/
COc1ccc(-c2csc3ncnc(N4CCN(c5cccc(C)c5C)CC4)c23)cc1,15µM*,6%[56.1 µM],?,-28%
COc1ccc2sc(/C=C/c3ccccc3O)[n+](C)c2c1,23µM*,9%,15µM*,/
CCCNc1nc(Nc2ccc(C)cc2)nc(N2CCCC2)n1,23µM*,4%,21µM*,-2%
Cn1cnnc1SCC(=O)NC1CCCN(Cc2ccccc2F)C1 (centres undefined),1%,2%,12%,-1%
Cc1ccc(C2=NS(=O)(=O)N(C)C(C(=O)NCc3ccc4c(c3)OCO4)=C2)cc1,11%,/,9%,-1%
CSc1ccc(/C=N/N(C)S(=O)(=O)c2ccc(C)cc2)cc1,?,/,7.3µM*,/
CCCC(=O)Oc1c(Sc2ccc(Cl)cc2)c(C)nn1-c1ccccc1,21µM*,9%,21µM*,-3%
CCOc1ccc(Cl)cc1-c1cc(C(=O)Nc2ccc(F)cc2)[nH]n1,?,/,16µM*,-1%
Cc1ccc2c(=O)cc(C(=O)Nc3ccc(S(=O)(=O)N4CCCCCC4)cc3)oc2c1C,?,2%,15µM*,0%
COCc1ccc(-c2c(-c3ccsc3)oc(=O)c3cc(OC)c(OC)cc23)cc1,?,-1%,21µM*,32µM*
COCC(C)n1c(SCC(=O)N2CCCCC2)nc2ccccc2c1=O (centres undefined),?,3%,?,-1%
O=C1CCc2cc(S(=O)(=O)N3CCN(c4cccc(C(F)(F)F)c4)CC3)ccc2N1,-27%,4%,-25%,0%
N#Cc1cc(-c2cccc(Cl)c2)c[nH]c1=O,-7%,0%,-12%,22µM*
COc1ccc(C2=NN(CC(=O)NCCCN(C)c3ccccc3)C(=O)CC2)cc1,?,4%,15µM*,2%
O=C1CCCN1CC(O)CS(=O)(=O)Cc1ccc(Cl)c(Cl)c1 (centres undefined),-1%,/,4%,1%
